Laboratory results taken from ChEMBL document CHEMBL3988442, “University of Dundee, Small-Polar-MMV Screening Library” (2021).

Molecular target: T1, Methionyl-tRNA synthetase, putative (Leishmania donovani (strain BPK282A1)) (UniProt E9BF75)
T1 sequence (whole entry): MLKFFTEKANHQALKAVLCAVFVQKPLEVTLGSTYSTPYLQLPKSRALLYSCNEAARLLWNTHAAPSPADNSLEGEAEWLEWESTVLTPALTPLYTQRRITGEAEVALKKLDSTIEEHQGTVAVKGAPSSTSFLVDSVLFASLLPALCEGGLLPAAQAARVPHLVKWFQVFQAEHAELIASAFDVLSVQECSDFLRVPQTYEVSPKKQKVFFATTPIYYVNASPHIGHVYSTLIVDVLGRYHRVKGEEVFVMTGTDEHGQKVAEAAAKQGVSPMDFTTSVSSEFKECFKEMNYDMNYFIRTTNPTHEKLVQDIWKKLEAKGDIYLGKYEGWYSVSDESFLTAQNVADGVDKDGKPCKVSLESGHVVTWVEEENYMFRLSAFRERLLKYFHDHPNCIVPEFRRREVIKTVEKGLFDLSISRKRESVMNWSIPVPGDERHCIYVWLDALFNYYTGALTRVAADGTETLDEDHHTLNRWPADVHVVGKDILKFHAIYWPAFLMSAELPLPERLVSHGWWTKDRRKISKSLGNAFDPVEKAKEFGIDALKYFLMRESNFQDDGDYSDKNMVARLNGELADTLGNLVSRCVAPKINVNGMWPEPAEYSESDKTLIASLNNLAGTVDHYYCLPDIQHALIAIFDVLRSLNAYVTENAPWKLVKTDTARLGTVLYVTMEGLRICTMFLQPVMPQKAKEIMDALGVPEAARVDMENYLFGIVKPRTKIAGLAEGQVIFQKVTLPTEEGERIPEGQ
Experiment: Leishmania donovani Methionine tRNA synthetase (LdMetRS):v7. Dose response assay
Format: functional
Parameters: conc 80 nM, time 150 minutes

O=C(c1ccccc1)C1CCN(c2cncc(-n3cccn3)n2)CC1
PXC50 (MAX_EFFECT 17.57719715): < 4 | PXC50 (MAX_EFFECT 27.64084507): < 4

FC1(F)CCN(Cc2ccccn2)CC12CCN(c1cnccn1)C2 (stereo not given)
PXC50 (MAX_EFFECT 7.476635514): < 4 | PXC50 (MAX_EFFECT 8.163265306): < 4

CCc1nc(NCCOC)c2c3c(sc2n1)CCC3
PXC50 (MAX_EFFECT 5.793450882): < 4 | PXC50 (MAX_EFFECT 9.41475827): < 4

CS(=O)(=O)N1CCN(c2ccc3ccc(C(=O)NCC(=O)N4CCOCC4)cn23)CC1
PXC50 (BOTTOM 0.290613171, HILLSLOPE 1.637678219, MAX_EFFECT 51.19617225, TOP 53.26483222): 4.83 | PXC50 (BOTTOM 5.655540606, HILLSLOPE 2.540340494, MAX_EFFECT 56.3071298, TOP 55.42961413): 4.8

Cc1nc(N2CCC(C(O)CC(C)C)CC2)c2ccsc2n1 (stereo not given)
PXC50 (MAX_EFFECT 3.626943005): < 4 | PXC50 (MAX_EFFECT 4.255319149): < 4

O=C(C1CCC1)N1CCC(c2ncc3c(n2)CCNC3)CC1
PXC50 (MAX_EFFECT 30.83900227): < 4 | PXC50 (MAX_EFFECT 33.27102804): < 4

OC1CN(c2nc(C3CC3)nc3sc4c(c23)CCCC4)C1
PXC50 (MAX_EFFECT 6.914893617): < 4 | PXC50 (MAX_EFFECT 8.808290155): < 4

CCC(=O)N1CCC(c2ncc3c(n2)CCNC3)CC1
PXC50 (MAX_EFFECT 1.814058957): < 4 | PXC50 (MAX_EFFECT 14.20560748): < 4

Cc1nc2c(-c3nc(-c4ccccc4N)n[nH]3)cccn2c1C
PXC50 (MAX_EFFECT 15.34883721): < 4 | PXC50 (MAX_EFFECT 20.27972028): < 4

CS(=O)(=O)N1CCN(c2ccc3ncc(C(=O)NC4CCCC4)cn23)CC1
PXC50 (MAX_EFFECT 7.456140351): < 4 | PXC50 (MAX_EFFECT 9.895833333): < 4

CN(c1ncnc2c1CCC2)C1CCCN(c2cccnn2)C1 (stereo not given)
PXC50 (MAX_EFFECT 11.7370892): < 4 | PXC50 (MAX_EFFECT 15.37037037): < 4

CNC(=O)CN(C)c1nc(-c2cccs2)nc2sc(C)c(C)c12
PXC50 (MAX_EFFECT 6.801007557): < 4 | PXC50 (MAX_EFFECT 6.870229008): < 4

Cc1nc(NC(CC(C)C)C(=O)O)c2c3c(sc2n1)CCC3 (stereo not given)
PXC50 (MAX_EFFECT 14.004914): < 4 | PXC50 (MAX_EFFECT 14.57286432): < 4

O=C(c1c[nH]cn1)N1CCC(F)(F)C2(CCN(c3cnccn3)C2)C1 (stereo not given)
PXC50 (MAX_EFFECT 1.584507042): < 4 | PXC50 (MAX_EFFECT 3.800475059): < 4

CCn1ncc(-c2cc(C(F)(F)F)nc(N3CCC(N)CC3)n2)c1C
PXC50 (MAX_EFFECT 0.522193211): < 4 | PXC50 (MAX_EFFECT 1.305483029): < 4

CN1CCN(C(=O)CNC(=O)c2ccc3ccc(N4CCN(S(C)(=O)=O)CC4)n3c2)CC1
PXC50 (BOTTOM 0.0904, HILLSLOPE 2.137945772, MAX_EFFECT 50.23923445, TOP 52.555747): 4.83 | PXC50 (BOTTOM 3.391781155, HILLSLOPE 3.900764743, MAX_EFFECT 59.59780622, TOP 59.91227163): 4.76

NCC1CC1c1ccc(Cl)cc1Cl (stereo not given)
PXC50 (BOTTOM -0.51010351, HILLSLOPE 1.132508714, MAX_EFFECT 55.5075594, TOP 100.0): 3.07 | PXC50 (MAX_EFFECT 48.09885932): < 3

Cc1cc2ccc(N3CCN(S(C)(=O)=O)CC3)n2cc1C(=O)NC1CCCC1
PXC50 (MAX_EFFECT 43.22916667): < 4 | PXC50 (MAX_EFFECT 44.29824561): < 4

Cc1nc(NCCCN2CCC(O)CC2)c2c(-c3cccs3)csc2n1
PXC50 (MAX_EFFECT 4.325699746): < 4 | PXC50 (MAX_EFFECT 7.808564232): < 4

Cc1ccc(N2CCC3(CN(Cc4cccs4)CCC3(F)F)C2)nn1 (stereo not given)
PXC50 (MAX_EFFECT 4.988662132): < 4 | PXC50 (MAX_EFFECT 10.8411215): < 4

Cc1ccc(-c2cc(C(F)(F)F)nc(NCCCN(C)C)n2)cc1
PXC50 (MAX_EFFECT 7.446808511): < 4 | PXC50 (MAX_EFFECT 8.808290155): < 4

O=C(c1c[nH]cn1)N1CCC(F)(F)C2(CCN(c3ccccn3)C2)C1 (stereo not given)
PXC50 (MAX_EFFECT 10.79812207): < 4 | PXC50 (MAX_EFFECT 12.40740741): < 4

Cc1cc2c(N3CCC(C(N)=O)CC3)nc(-c3cccnc3)nc2s1
PXC50 (MAX_EFFECT 10.38251366): < 4 | PXC50 (MAX_EFFECT 13.36898396): < 4

O=c1cc(NCCCNC2CCOc3c(I)cc(Cl)cc32)[nH]c2ccccc12 (stereo not given)
PXC50 (BOTTOM 0.0, HILLSLOPE 1.492515979, MAX_EFFECT 100.0, TOP 105.2364851): 5.24 | PXC50 (BOTTOM 6.728264836, HILLSLOPE 2.160741468, MAX_EFFECT 100.4651163, TOP 100.3878671): 5.22

Cc1sc2nc(-c3cccnc3)nc(N3CCCC(CO)C3)c2c1C (stereo not given)
PXC50 (BOTTOM 0.693465662, HILLSLOPE 1.473836838, MAX_EFFECT 56.47668394, TOP 100.0): 4.07 | PXC50 (BOTTOM -1.655591932, HILLSLOPE 1.509629481, MAX_EFFECT 54.25531915, TOP 100.0): 4.06

Nc1noc2ccc(-c3cnc4ccc(N5CCCCC5)nn34)cc12
PXC50 (BOTTOM 2.074435444, HILLSLOPE 0.92774459, MAX_EFFECT 58.33333333, TOP 100.0): 4.06 | PXC50 (BOTTOM -0.552717408, HILLSLOPE 0.869319648, MAX_EFFECT 51.90839695, TOP 100.0): 4.01

CS(=O)(=O)N1CCN(c2ccc3ccc(C(=O)NC4CCCC4)cn23)CC1
PXC50 (BOTTOM 3.919126037, HILLSLOPE 1.949141012, MAX_EFFECT 63.17460317, TOP 66.86118232): 4.76 | PXC50 (BOTTOM 4.67001684, HILLSLOPE 2.010919918, MAX_EFFECT 67.58893281, TOP 64.90205504): 5

Cc1noc(CCNC(=O)c2ccc3ccc(N4CCN(S(C)(=O)=O)CC4)n3c2)n1
PXC50 (BOTTOM 5.724020306, HILLSLOPE 2.592848239, MAX_EFFECT 58.13528336, TOP 58.43223286): 4.74 | PXC50 (BOTTOM -1.848364429, HILLSLOPE 1.849781613, MAX_EFFECT 52.63157895, TOP 54.86189083): 4.91

Cc1sc2nc(C(F)(F)F)nc(N3CCC(NS(C)(=O)=O)CC3)c2c1C
PXC50 (MAX_EFFECT 0.0): < 4 | PXC50 (MAX_EFFECT 1.305483029): < 4

NC(=O)C1CCN(c2cncc(-n3cccn3)n2)CC1
PXC50 (MAX_EFFECT 1.936619718): < 4 | PXC50 (MAX_EFFECT 4.750593824): < 4
